High-throughput results: PubChem, several laboratories
Yeast superoxide: caloric restriction mimetics inhibiting age-related superoxide in yeast; S. cerevisiae aged cells, superoxide DHE fluorescence; hits give low values; superoxide response (% of plate mean), % at 10 µM; actives 0.18% (n = 330,000); AID 2690;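 active = superoxide response under a set limit, about three screen SD below normal, cut at about 65% in these data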;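 also: yeast aged for seven days with compound at 30 °C before DHE staining; 100% = average MFI of all compound-treated wells on the plate with controls excluded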
GLD-1 TGE inh: GLD-1-TGE RNA interaction inhibition (C. elegans); Q17339; purified GLD-1 + fluorescein TGE RNA, fluorescence polarization; inhibition, % at 5.96 µM; actives 0.44% (n = 320,000); AID 2280;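 active = percent inhibition above a per-plate cutoff, the plate mean of test compounds plus 3 SD, cut at about 30% in these data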;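 also: 0% = DMSO wells with GLD-1 and probe and 100% = wells lacking GLD-1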
MCL1 BIM primary: disrupts human MCL1 binding to BIM-BH3 peptide. Q07820. GST-MCL1 / FITC-Bim-BH3 fluorescence polarization. inhibition, % at 10.9 µM. actives 0.68% (n = 320,000). AID 2057;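 active = inhibition above the mean inhibition of all tested compounds plus 3 SD, set per campaign, cut at about 40% in these data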;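 also: 0% = DMSO wells and 100% = unlabeled Bim-BH3 peptide control; higher means more loss of mP so more displacement of Bim peptide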
Target sequence (Q07820 whole entry, looked up): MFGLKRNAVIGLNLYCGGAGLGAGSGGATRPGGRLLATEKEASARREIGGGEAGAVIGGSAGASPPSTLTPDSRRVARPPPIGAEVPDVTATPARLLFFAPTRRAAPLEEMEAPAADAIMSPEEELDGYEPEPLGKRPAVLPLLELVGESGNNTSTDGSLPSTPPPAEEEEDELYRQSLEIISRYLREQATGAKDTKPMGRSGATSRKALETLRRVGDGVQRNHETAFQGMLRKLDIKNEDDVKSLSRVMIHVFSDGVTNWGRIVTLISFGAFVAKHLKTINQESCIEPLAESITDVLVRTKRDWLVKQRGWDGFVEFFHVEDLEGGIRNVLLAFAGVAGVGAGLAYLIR
MEX-5 binding: C. elegans MEX-5 TCR-2 RNA binding activity; activity score (negative = inhibition of binding), % at 10 µM; AID 1832; Q9XUB2; actives 0.38% (n = 300,000); MEX-5/FITC-TCR2 RNA binding, fluorescence polarization; hits give low values;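 active = inhibition past about -25% in most replicates, and total fluorescence under double the plate's negative control median, limit read from the data; inconclusive = replicates evenly split on the limit, or fluorescence at least double controls; inactive = too little inhibition in most replicates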;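 also: 0% = DMSO and -100% = 5 µM competing unlabeled TCR2 RNA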
BCLXL inh: Bcl-xL (human) inhibition; GST-Bcl-xL / FITC-Bim BH3 peptide fluorescence polarization; inhibition, % at 10.9 µM; actives 0.7% (n = 320,000);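 active = inhibition above the mean of all tested compounds plus 3 SD, cutoff set per campaign, cut at about 30% in these data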;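 also: 0% = DMSO wells and 100% = unlabeled Bim-BH3 peptide competitor; inhibitors lower millipolarization by displacing the labeled peptide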
Target sequence (Q07817 whole entry, looked up): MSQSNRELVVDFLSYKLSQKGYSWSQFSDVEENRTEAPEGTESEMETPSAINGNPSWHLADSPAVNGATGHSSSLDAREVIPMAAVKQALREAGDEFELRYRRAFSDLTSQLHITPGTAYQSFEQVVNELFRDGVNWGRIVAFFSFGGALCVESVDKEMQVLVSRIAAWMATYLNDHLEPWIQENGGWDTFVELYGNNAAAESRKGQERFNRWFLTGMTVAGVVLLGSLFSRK
LANA-H2A inh: blocks KSHV LANA binding to histone H2A/H2B; Q9QR71; cell-free LANA-H2A/H2B peptide, fluorescence polarization; inhibition, % (concentration not given with the values); actives 0.6% (n = 320,000); AID 2629; in the data active = inhibition mostly above about 10%, no sharp cut-off; inactive = mostly below about 6.7%
* hit, by the source's call; ? = inconclusive; . = no result shown; + = active, no number. Shown are actives, neighbours in structure and some others; about 1.9% of the full set was active somewhere.

SMILES	Yeast superoxide	GLD-1 TGE inh	MCL1 BIM primary	MEX-5 binding	BCLXL inh	LANA-H2A inh
Fc1ccccc1N1CCN(c2nc3ccccc3n3nnnc23)CC1	83	23	52*	3	36*	1
CCc1ccc(CN(C)CC(=O)Nc2ccc(S(=O)(=O)N3CCOCC3)cc2)cc1	88	-3	-2	.	2	-3
C=CCC(C(=O)OC)(C(=O)OC)c1ccccc1[N+](=O)[O-]	114	2	-1	-2	3	1
N#Cc1c(-c2ccco2)cc(-c2ccccc2)[nH]c1=O	101	21	33	-7	34*	-4
Cc1cc(C)n(-c2ccc(NC(=O)C3CCCCN3C(=O)c3ccoc3)cc2)n1 (stereo unspecified)	111	.	.	-1	.	55*
CSCC(C)N1CCC(N2CCC(C(=O)NCc3ccccn3)CC2)CC1 (stereo unspecified)	103	18	40*	?	33*	14
N#CC(c1nc2ccccc2nc1N1CCOCC1)S(=O)(=O)c1ccccc1 (stereo unspecified)	117	3	8	.	6	3
CC1OC(Oc2c(-c3cc(O)c(O)c(O)c3)oc3cc(O)cc(O)c3c2=O)C(O)C(O)C1O (stereo unspecified)	.	.	.	-48*	.	.
Cc1[nH]nc2c1C(c1ccc(F)cc1)C(C#N)=C(N)O2 (stereo unspecified)	104	-1	6	-1	-3	4
CCN1C(=O)/C(=C2/C=Cc3cc(C)ccc3N2CC)N(C)C1=S	84	-2	9	-2	-6	1
COc1ccc(NC(=O)CSc2nc3sc(C)cc3c(=O)n2C)cc1	108	9	-1	-1	7	-2
COc1ccc(NS(=O)(=O)c2cc(NC(=O)c3ccc(=O)[nH]n3)ccc2N2CCOCC2)cc1	110	3	7	.	8	0
Cc1cccc2cc3c(N)c(C(=O)Nc4ccc(N5CCOCC5)cc4)sc3nc12	108	-8	-67	?	-25	-3
CCCCc1c(O)c2ccccc2n(CCCC)c1=O	109	-3	-12	2	-1	14*
CC(C)Cc1cc(CN2CCC(CO)(Cc3cccc(C(F)(F)F)c3)CC2)[nH]n1	98	2	3	3	9	-4
CCc1ccc(C(c2ccc(CC)cc2)C(Cl)Cl)cc1	93	5	4	.	3	24*
CC(C)Cn1ccc(=O)n(CC(C)C)c1=O	98	1	0	1	2	7
CCOC(=O)Cn1c2ccc(OC)cc2c2nc3ccccc3nc21	100	4	8	-102*	1	-15
Cc1ccc(C2C3CSCC=C3C(C#N)=C(N)C2(C#N)C#N)cc1 (stereo unspecified)	103	18	6	-3	12	-3
CC[N+]1=C(C)C(C)(C)c2cc(C)ccc21	108	-16	-9	0	7	-2
CC(=O)NC(CC(=O)OCc1ccc([N+](=O)[O-])cc1)c1ccccc1 (stereo unspecified)	100	-2	-1	2	2	2
Cc1ccccc1C(=O)Nc1ccnn1C1CCN(C(C)Cc2ccccc2F)CC1 (stereo unspecified)	95	4	42*	-15	39*	1
COc1ccccc1C(=O)Nc1ccc2c(c1)nc1n2CCN(Cc2ccccc2)C1	96	1	3	-3	2	16*
CN1C(=O)/C(=C\c2ccc(N(C)C)cc2)OC1=S	107	.	.	-89*	.	-9
CC(C)COc1cccc(C(=O)Nc2ccc(N3CCOCC3)cc2N2CCOCC2)c1	96	5	-6	1	-2	-1
SMILES	Yeast superoxide	GLD-1 TGE inh	MCL1 BIM primary	MEX-5 binding	BCLXL inh	LANA-H2A inh
O=C(C1=NN(c2ccccc2)C2C(=O)N(c3ccc(Cl)cc3)C(=O)C12)c1ccccc1 (stereo unspecified)	128	23	39	.	46*	-8
O=C(CSc1ncnc2sccc12)NCc1ccc2c(c1)OCO2	105	-4	5	.	3	-2
CCOC(=O)c1ccc(-c2ccc3c(=O)c4ccccc4n(C)c3c2)cc1F	120	-2	-2	0	4	-1
COc1ccc(/C=C2/N=C(c3cccs3)OC2=O)cc1OC(C)C	103	-3	-6	-53*	-2	9
CCOC(=O)C1C(=O)CC(C)(O)C(C(=O)OCC)C1c1ccc(F)cc1 (stereo unspecified)	92	4	9	-1	8	3
COc1ccccc1N(C)S(=O)(=O)c1ccc(C)c(C(=O)NC(C)c2ccccn2)c1 (stereo unspecified)	85	-3	-21	.	-16	-3
CCOC(=O)CC[C@H](NC(=O)Cn1cnc2c(NCc3ccccc3)ncnc21)C(=O)OCC	103	.	.	.	.	.
COc1ccc(C2CC(c3cccs3)=NN2c2ccc(C=O)cc2)cc1 (stereo unspecified)	133	-41	-62	-47*	-13	-17
CC1CCCC(C)N1C(=O)CSc1nnnn1-c1cccc2c1CCCC2 (stereo unspecified)	109	55*	-1	-4	1	-3
CCCCn1c(N)c(N(CC)C(=O)COc2ccc(C#N)cc2)c(=O)[nH]c1=O	121	9	.	.	.	2
N=c1c(C(=O)NC2CCCCC2)cc2c(=O)n3ccccc3nc2n1Cc1cccnc1	94	2	7	-35*	8	-1
CCN1CC=C2C(C#N)=C(N)C(C#N)(C#N)C(c3cc(Cl)ccc3Cl)C2C1 (stereo unspecified)	106	104*	150*	?	122*	13
N#CC(c1nc2ccccc2nc1OCCO)S(=O)(=O)c1ccccc1 (stereo unspecified)	93	3	-2	-38*	0	-2
COc1ccc(C2=CC(=O)C[C@H](c3ccc(Cl)cc3)C2)cn1	108	-5	8	.	5	-3
CCc1ccc(C(=O)CCC(=O)Nc2ccc(OC)c(S(=O)(=O)N3CCCCC3)c2)cc1	102	0	3	.	4	8
O=C(NCC(=O)N1CCN(C(=O)c2ccccc2)CC1)c1ccc(Cl)cc1Cl	104	12	1	.	-2	-4
O=C(COC(=O)c1ccc(F)c(S(=O)(=O)N2CCOCC2)c1)NCCc1ccc(F)cc1	97	-3	.	.	.	12
N=c1c(C(=O)NCC2CCCO2)cc2c(=O)n3ccccc3nc2n1Cc1cccnc1 (stereo unspecified)	105	10	34	-44*	37*	-1
COc1ccc(C(=O)n2cnnc2N)cc1	87	-2	-7	-1	0	0
CC(C)NC(=O)Nc1ccc2c(c1)C(=O)N([C@H](C)CO)C[C@H](C)[C@@H](CN(C)C(=O)Nc1ccc(C(F)(F)F)cc1)O2	104	3	.	.	.	+
COc1cccc(/C=C/c2n[nH]c(=O)c(C#N)c2C)c1	96	7	4	-3	4	2
O=C(NCCCO)C(=O)Nc1cc2c3c(c1)CCC(=O)N3CCC2	112	2	0	-1	3	19*
CCc1noc(C)c1C(=O)NNC(=O)c1ccccc1	104	5	-3	.	-5	97*
